Screens deposited in PubChem by Paczesny and Yang Labs, IUPUI and University of Michigan.
Only a selection was taken, and hits are over-represented in it overall.
ST2 inh = IL1RL1 inhibition; AlphaLISA ST2-Fc/biotin-IL-33 interaction, 1 h; AID 1259354; inhibition, % for hits at 17 µM; 78,000 compounds, 2.3% hits; in the data active = inhibition above about 30%
Target sequence (Q01638 whole entry, looked up): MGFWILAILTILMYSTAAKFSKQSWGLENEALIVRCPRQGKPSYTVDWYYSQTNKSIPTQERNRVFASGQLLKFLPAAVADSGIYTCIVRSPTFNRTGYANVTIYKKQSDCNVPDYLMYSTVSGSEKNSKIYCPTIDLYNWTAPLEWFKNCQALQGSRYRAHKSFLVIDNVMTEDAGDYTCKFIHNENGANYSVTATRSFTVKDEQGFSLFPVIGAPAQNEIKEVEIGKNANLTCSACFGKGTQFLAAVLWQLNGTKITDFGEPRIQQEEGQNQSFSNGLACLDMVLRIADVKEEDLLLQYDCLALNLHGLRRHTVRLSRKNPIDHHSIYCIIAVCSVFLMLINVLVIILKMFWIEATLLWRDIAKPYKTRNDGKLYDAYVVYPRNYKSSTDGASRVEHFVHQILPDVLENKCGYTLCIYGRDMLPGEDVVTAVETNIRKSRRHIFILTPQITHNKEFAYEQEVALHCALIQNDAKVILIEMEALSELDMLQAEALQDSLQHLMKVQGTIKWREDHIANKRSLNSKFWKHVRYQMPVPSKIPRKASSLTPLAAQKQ
Numbers stand for hits; 0 = inactive; ! = not active in a repeat.

SMILES	ST2 inh
O=C(CCCn1c(=O)c2sccc2n(Cc2ccc(Cl)cc2)c1=O)NCc1ccco1	0
O=C(CNS(=O)(=O)c1ccc(Br)s1)N1CCN(c2ccccc2)CC1	0
COc1cccc(NC(=O)CCCc2ccccc2)c1	0
COc1ccccc1/C=C/C1=NC(=C\c2cccc(Cl)c2)/C(=O)O1	34%
CCc1noc(CN2CCCN(CC3CC3)C(C(C)C)C2)n1 (configuration not stated)	0
Cc1ccc(NS(=O)(=O)c2ccc([N+](=O)[O-])cc2)cc1	0
O=[N+]([O-])c1ccc2nc(-c3ccco3)c(-c3ccco3)nc2c1	36.0%
Cc1ccc(C)c(-c2csc(Nc3ncccn3)n2)c1	0
O=S(=O)(Nc1ccccc1F)c1cccc2nsnc12	0
CCN(CC)Cc1c(O)ccc2cc(-c3nc4ccccc4[nH]3)c(=O)oc12	0
CCN(CC)S(=O)(=O)c1ccc(C(=O)N=c2sc3ccccc3n2C)cc1	0
Cc1cc2c3c(C)n(C)c(C)c3c(C)nn2c1	54%
O=C(O)C1CC=CCC1C(=O)Nc1ccccc1 (configuration not stated)	0
COc1cc(OC)c(C=Nc2ccc(O)cc2)cc1Br	51.0%
O=C(Nc1cc2cccc([N+](=O)[O-])c2oc1=O)c1cccc(I)c1	0
O=C1Nc2ccc(Br)cc2/C1=C/c1ccsc1	39%
COc1ccc(C)cc1NS(=O)(=O)c1ccc(OC)c(OC)c1	0
CC1=C(/C=C/c2ccc(Cl)cc2Cl)C(=O)c2ccccc2C1=O	37%
CSc1ccccc1C(=O)Nc1ccc(S(=O)(=O)N2CCOCC2)cc1	0
CC(C)(C)c1ccc(S(=O)(=O)N=C2C=CC(=O)c3ccccc32)cc1	44%
Nc1n[nH]c(C(=O)N2CCOC(C(F)(F)F)C2)c1-c1ccccc1 (configuration not stated)	0
O=C(c1ccccc1-c1ncc[nH]1)N1CCCC2(C1)C(=O)Nc1ccccc12 (configuration not stated)	0
O=C(Nc1sc2c(c1C(=O)NCc1ccco1)CCCC2)c1ccccc1[N+](=O)[O-]	30%
Cc1cc(NC(=O)c2cc(-c3ccc4c(c3)OCO4)nc3ccccc23)no1	0
Cn1c(=O)c2c(nc(N3CCCCC3)n2CCSc2nc3ccccc3o2)n(C)c1=O	36%!
SMILES	ST2 inh
COc1ccc(C2=Nn3c(nnc3-c3ccccc3)SC2)cc1	0
Cc1cc(C2CCC2)nc(N2CCN(S(N)(=O)=O)CC2)n1	0
CCc1[nH]c2c(CNC(=O)Cc3c(C)noc3C)cc(F)cc2c1C	0
CC1(C(=O)Nc2ccc3c(c2)OC2(CCCCC2)O3)CC1(Cl)Cl (configuration not stated)	0
O=C(COc1cc(=O)n2c(n1)SCCC2)c1ccccc1	64%
CCNc1nc(N2CCCC2)nc(N2CCC(Cc3ccccc3)CC2)n1	57%
COCCN(Cc1cccs1)C(=O)c1ccc2nc[nH]c2c1	0
CCOc1ccc(NC(=O)c2cccc([N+](=O)[O-])c2)cc1	0
Cc1ccc(OCC(=O)O/N=C(/N)c2ccccc2)c(Br)c1	0
COc1ccccc1-c1ccnc(-n2ncc(C(=O)NC(c3ccncc3)c3ccc(C)cc3)c2C)n1 (configuration not stated)	0
COc1ccc(CNC(=O)c2cc(NC(=O)CC3CCCC3)cc3nc(C4CCCO4)n(C)c23)cc1 (configuration not stated)	0
O=C1S/C(=C/c2ccccc2)C(=O)N1CNc1cccc(F)c1	0
COc1ccc(S(N)(=O)=O)cc1	0
NC(=O)c1cccnc1N1CCOC(CCCc2ccccc2)C1 (configuration not stated)	0
O=[N+]([O-])c1ccc(S(=O)(=O)Nc2ccccc2)cc1	0
CCOc1ccc(NC2=CC(=NS(=O)(=O)c3ccc(OCC)cc3)c3ccccc3C2=O)cc1	93%
COCc1ccc(CN2CCCC(Nc3ccc4c(c3)OCO4)C2)o1 (configuration not stated)	0
Fc1ccc(C2=NN(c3ccccc3)C(c3ccco3)C2)cc1 (configuration not stated)	45.0%
Cc1nnsc1CNc1nc(-c2cccnc2)nc2c1cnn2C	0
CC1=C(C(=O)Nc2ccc(C)cc2C)C(c2cccs2)n2nnnc2N1 (configuration not stated)	0
COC(=O)[C@@H]1C[C@@H](O)CN1C(=O)c1ccc2oc(C)cc2c1	0
COc1cc(-c2[nH]nc3c2C(c2cccnc2)C(C#N)=C(N)O3)cc(OC)c1OC (configuration not stated)	0
Cn1nc(-c2ccc(Cl)cc2)c2cc(C(=O)NCCCN3CCCCCC3)sc21	0
CCCCNC(=O)CSc1nc2nc(C)c(Cc3ccc(C)cc3)c(C)n2n1	0
NS(=O)(=O)c1ccc(NC(=O)c2ccccc2[N+](=O)[O-])cc1	32%
SMILES	ST2 inh
O=C(O)CCC(=O)Nc1c(-c2ccccc2)nc2ccccn12	0
O=C(Nc1c(C(=O)Nc2ccccc2F)oc2ccccc12)c1ccc(F)cc1	0
COCCCNC(=O)c1cnc2n(c1=O)CCS2	0
O=C(NCCC(c1ccccc1)c1ccccc1)C1CC12CCN(C(=O)c1ccc[n+]([O-])c1)CC2 (configuration not stated)	34%
COc1cc2c(cc1OC)C(COc1ccc3c(C)cc(=O)oc3c1)N(C(C)=O)CC2 (configuration not stated)	0
NC(=O)[C@H](Cc1cccs1)NC(=O)C1=C[C@@H](NC(=O)c2ccc(F)c(Cl)c2)[C@@H](O)[C@H](O)C1	0
CNCC(=O)NC1CCCN(C(=O)c2cccs2)C1 (configuration not stated)	0
OC[C@H]1CCN(C2CCN(c3ccc4c(c3)OCO4)CC2)C[C@@H]1O	0
COc1ccc(C=Nc2[nH]c(OC)c(C#N)c2C#N)cc1	0
CN(CC(=O)N1CCN(c2ccc(Cl)cc2)CC1)S(=O)(=O)c1ccc2c(c1)CCC(=O)N2	0
COc1ccc(/C=C2\N=C(c3cccc(I)c3)OC2=O)cc1[N+](=O)[O-]	0
c1csc(C2=NN3C(C2)c2ccccc2OC32CCCC2)c1 (configuration not stated)	0
O=C1NCCc2c1[nH]c1ccc([N+](=O)[O-])cc21	30%
CNCC(=O)N1CCCC1c1nc2c(C)cccc2[nH]1 (configuration not stated)	0
O=C1C(=Cc2cccn2-c2ccc(Br)cc2)C(=O)c2ccccc21	0
CC1=N/C(=C\c2ccc(Br)cc2)C(=O)O1	0
Cc1nc(N2CCCC(C(=O)NCCC3=CCCCC3)C2)nc2cc(S(C)(=O)=O)ccc12 (configuration not stated)	0
CCOc1ccc(-c2nc3s/c(=C\C=C\c4ccccc4OC)c(=O)n3n2)cc1	0
COc1cccnc1C(=O)NCCNc1ncccc1C	0
COc1ccc(OC)c(/C=C2\N=C(c3cccs3)OC2=O)c1	0
Cc1cccn(CC(=O)c2ccc(-c3ccccc3)cc2)c1=N	0
CC(C)C1CN(C(=O)CCc2cccnc2)CCCN1CC1CC1 (configuration not stated)	0
O=C(Nc1cc(C(F)(F)F)ccc1Cl)c1ccco1	0
O=C(NC1CCCCC1)N[C@H]1CO[C@H]2[C@@H]1OC[C@@H]2n1nnnc1Oc1ccc(-n2ccnc2)cc1	0
CC1CCc2c(sc(NC(=O)c3cccs3)c2C(N)=O)C1 (configuration not stated)	0
COc1cccc(N2C(=O)NC3CC2(C)Oc2ccccc23)c1 (configuration not stated)	0
CCOc1cc(CN2CCCC(C(=O)N(CC)CC)C2)ccc1OC (configuration not stated)	0
Cc1nn(-c2ccccc2)c2c1C(c1ccncc1)C(C#N)=C(N)O2 (configuration not stated)	38%
Cc1ccc(-c2csc3ncn(-c4ccccc4)c(=O)c23)c(C)c1	0
CCN(CC1CCCN(CCc2cccc(OC)c2)C1)C(=O)c1ccc(C)s1 (configuration not stated)	0
